The assay deals with A673/TR/shEF. The assay can be described thus: cell viability (LOESS-normalised, relative to median of negative controls) (log2 ratio); higher = more viable cells (less compound effect), active = hit call of the paper (over 3 MAD below the median). The conditions noted are these: treatment time: 72 h. Put shortly: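 Viability of A673/TR/shEF Ewing sarcoma cells was determined by CellTiter-Glo luminescence. The cells, at 1,500 per well in 384-well plates, were grown with or without doxycycline from 24 h before compound addition to switch on EWS-FLI1 shRNA knockdown, then exposed for three days to library compounds at two or more concentrations or to DMSO controls. Signals were LOESS-corrected plate by plate, normalised to the negative-control median and log2-transformed.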

Setting [1] is: 0.25 µM, library screen: screen1, EWS-FLI1 expression: high (no doxycycline).
The mark [2] stands for this setting: 0.25 µM, library screen: screen1, EWS-FLI1 expression: low (doxycycline-induced shRNA knockdown).
Where [3] appears, read: 2.5 µM, library screen: screen1, EWS-FLI1 expression: high (no doxycycline).
Setting [4] is: 2.5 µM, library screen: screen1, EWS-FLI1 expression: low (doxycycline-induced shRNA knockdown).
Where [5] appears, read: 0.25 µM, library screen: screen2, EWS-FLI1 expression: high (no doxycycline).
Setting [6] is: 0.25 µM, library screen: screen2, EWS-FLI1 expression: low (doxycycline-induced shRNA knockdown).
[7] abbreviates: 2.5 µM, library screen: screen2, EWS-FLI1 expression: high (no doxycycline).
Setting [8] is: 2.5 µM, library screen: screen2, EWS-FLI1 expression: low (doxycycline-induced shRNA knockdown).
[9] abbreviates: 0.103 µM, library screen: screen3, EWS-FLI1 expression: high (no doxycycline).
[10] abbreviates: 0.103 µM, library screen: screen3, EWS-FLI1 expression: low (doxycycline-induced shRNA knockdown).
Setting [11] is: 0.308 µM, library screen: screen3, EWS-FLI1 expression: high (no doxycycline).
Where [12] appears, read: 0.308 µM, library screen: screen3, EWS-FLI1 expression: low (doxycycline-induced shRNA knockdown).
[13] abbreviates: 0.926 µM, library screen: screen3, EWS-FLI1 expression: high (no doxycycline).
[14] abbreviates: 0.926 µM, library screen: screen3, EWS-FLI1 expression: low (doxycycline-induced shRNA knockdown).
Setting [15] is: 2.8 µM, library screen: screen3, EWS-FLI1 expression: high (no doxycycline).
The mark [16] stands for this setting: 2.8 µM, library screen: screen3, EWS-FLI1 expression: low (doxycycline-induced shRNA knockdown).
The mark [17] stands for this setting: 8.3 µM, library screen: screen3, EWS-FLI1 expression: high (no doxycycline).
Setting [18] is: 8.3 µM, library screen: screen3, EWS-FLI1 expression: low (doxycycline-induced shRNA knockdown).
The mark [19] stands for this setting: 25 µM, library screen: screen3, EWS-FLI1 expression: high (no doxycycline).
Setting [20] is: 25 µM, library screen: screen3, EWS-FLI1 expression: low (doxycycline-induced shRNA knockdown).

Screen size: about 3,200 compounds; about 300 (9.4%) showed activity. The sample as a whole holds a higher share of actives than the screen did. Unmarked numbers belong to inactive results.

For the compound `COC(=O)[C@H](O)[C@H]1C(C)(C)[C@H](O)[C@@H]2CC3=C4CC(=O)O[C@@H](c5ccco5)[C@]4(C)CC[C@@H]3[C@@]1(C)C2=O`, the “cell viability (log2)” value was 0.0837 under setting [1], 0.0423 under setting [2], 0.0416 under setting [3] and -0.137 under setting [4].
For `COc1ccc(C2NC(=O)NC(C)=C2C(=O)Nc2ccccc2Cl)cc1OC` (stereo not drawn), the “cell viability (log2)” value under setting [1] is 0.0783, the “cell viability (log2)” value under setting [2] was 0.013, the “cell viability (log2)” value under setting [3] is 0.0736 and the “cell viability (log2)” value under setting [4] is -0.0647.
Take `CCCCCCCC/C=C/CCCCCCCC(=O)OC(CO)COC(=O)CCCCCCCCCCCCCCC` (stereo not drawn): the “cell viability (log2)” value reads like this: under setting [5], 0.242; under setting [6], 0.101; under setting [7], 0.231; under setting [8], 0.152.
Taken in the same sequence, the figures for `CCCCCCCCCCCCCCC[C@H](O)[C@H](N)CO` were 0.153, 0.105, 0.146 and 0.102.
With `CCCCCCCCCCCCC/C=C/[C@@H](O)[C@@H](N)CO`, the “cell viability (log2)” value runs as follows: (0.025 µM, library screen: screen1, EWS-FLI1 expression: high (no doxycycline)) 0.0541; (0.025 µM, library screen: screen1, EWS-FLI1 expression: low (doxycycline-induced shRNA knockdown)) 0.028; under setting [1], 0.0998; under setting [2], 0.0415; under setting [5], 0.0615; under setting [6], 0.0389. Moreover, the “cell viability (log2)” value is 0.0515 under setting [3]; 0.0695 under setting [4]; 0.162 under setting [7]; 0.0866 under setting [8]; -4.25 (active) (25 µM, library screen: screen1, EWS-FLI1 expression: high (no doxycycline)); -4.31 (active) (25 µM, library screen: screen1, EWS-FLI1 expression: low (doxycycline-induced shRNA knockdown)).
On to `CCC(C)n1ncn(-c2ccc(N3CCN(c4ccc(OC[C@H]5CO[C@](Cn6cncn6)(c6ccc(Cl)cc6Cl)O5)cc4)CC3)cc2)c1=O` (stereo partly drawn), for which the “cell viability (log2)” value under setting [9] was -0.00587; the “cell viability (log2)” value under setting [10] is -0.0322; the “cell viability (log2)” value under setting [11] is 0.0158; the “cell viability (log2)” value under setting [12] was 0.0366; the “cell viability (log2)” value under setting [13] is 0.0942; the “cell viability (log2)” value under setting [14] was 0.0808. The “cell viability (log2)” value is 0.0248 under setting [15]; 0.0437 under setting [16]; -0.13 under setting [17]; 0.0912 under setting [18]; 0.0658 under setting [19]; 0.11 under setting [20].
`COC(=O)C(O)c1ccccc1` (stereo not drawn): the “cell viability (log2)” value under setting [1] is 0.0881, the “cell viability (log2)” value under setting [2] is 0.0567, the “cell viability (log2)” value under setting [3] is 0.0992 and the “cell viability (log2)” value under setting [4] is 0.015.
Consider `Nc1ccc2c3c(cccc13)C(=O)NC2=O`, for which the “cell viability (log2)” value runs as follows: under setting [5], -0.219 (active); under setting [6], 0.0582; under setting [7], 0.0677; under setting [8], 0.123.
For the compound `COc1cc(/C=C/C=O)cc(OC)c1OC`, the “cell viability (log2)” value was 0.0589 under setting [1], 0.0132 under setting [2], 0.0586 under setting [3] and 0.0289 under setting [4].
Turning to `OC1C=CC(Br)C(O)C1O` (stereo not drawn), the “cell viability (log2)” value is 0.12 under setting [5], 0.141 under setting [6], 0.0654 under setting [7] and 0.0803 under setting [8].
For the compound `FC(F)(F)c1ccc(/C=C/c2nc(COc3ccc(CCCCn4ccnn4)cc3)co2)cc1`, the “cell viability (log2)” value under setting [9] is -0.325 (active); the “cell viability (log2)” value under setting [10] was -0.0943; the “cell viability (log2)” value under setting [11] was -0.568 (active); the “cell viability (log2)” value under setting [12] is -0.12 (active); the “cell viability (log2)” value under setting [13] was -0.774 (active); the “cell viability (log2)” value under setting [14] was -0.153 (active). Moreover, the “cell viability (log2)” value by setting is: under setting [15], -1.45 (active); under setting [16], -0.118 (active); under setting [17], -1.63 (active); under setting [18], -0.193 (active); under setting [19], -1.47 (active); under setting [20], -0.184 (active).
On to `CC(=O)OC1CC[C@@]2(C)C(CC[C@H]3[C@@H]4CC=C(C(C)=O)[C@@]4(C)C(=O)C[C@@H]32)C1` (stereo partly drawn), for which the “cell viability (log2)” value runs as follows: under setting [1], 0.0289; under setting [2], 0.0314; under setting [3], 0.141; under setting [4], 0.0915.
In the same order, the values of `COC(=O)C[C@H]1C(C)(C)[C@H](O)[C@@H]2CC3=C4CC(O)O[C@@H](c5ccoc5)[C@]4(C)CCC3[C@@]1(C)C2=O` (stereo partly drawn) are 0.0798, 0.183, 0.141 and 0.127.
As to `C[C@H](NCCc1ccc(O)cc1)[C@H](O)c1ccc(O)cc1`, the “cell viability (log2)” value is, setting by setting: under setting [9], -0.0282; under setting [10], 0.0403; under setting [1], 0.119; under setting [2], 0.0926; under setting [5], 0.11; under setting [6], 0.0788. Also, the “cell viability (log2)” value was 0.0762 under setting [11]; 0.0395 under setting [12]; 0.0419 under setting [13]; 0.0833 under setting [14]; 0.157 under setting [3]; 0.125 under setting [4]. For the same compound, the “cell viability (log2)” value under setting [7] is 0.0729; the “cell viability (log2)” value under setting [8] was -0.0642; the “cell viability (log2)” value under setting [15] was 0.0463; the “cell viability (log2)” value under setting [16] was 0.0441; the “cell viability (log2)” value under setting [17] was 0.098; the “cell viability (log2)” value under setting [18] was 0.0382. Moreover, the “cell viability (log2)” value runs as follows: under setting [19], 0.0513; under setting [20], 0.0444.
Turning to `COc1ccc(CCNCC(O)c2ccc(O)cc2)cc1OC` (stereo not drawn), the “cell viability (log2)” value was 0.167 under setting [5], -0.0395 under setting [6], -0.721 (active) under setting [7] and -0.108 (active) under setting [8].
Taken in the same sequence, the figures for `COc1ccc(CCN(C)CCc2ccc(OC)c(OC)c2)cc1OC` were 0.187, 0.0366, 0.198 and 0.0294.
Turning to `CC1(C)C(=O)C=C[C@]2(C)[C@H]3CC[C@@]4(C)[C@H](c5ccoc5)OC(=O)[C@H]5O[C@]54[C@]3(C)C=C[C@@H]12`, the “cell viability (log2)” value is, setting by setting: under setting [1], 0.0993; under setting [2], 0.0207; under setting [3], 0.1; under setting [4], 0.161.
